From PubChem BioAssay AID493151 (Sanford-Burnham Center for Chemical Genomics, 2011)
Out of some 1,400 compounds screened, about 860 (61%) were called active. The set was probably picked from earlier hits. The list is a sample of the results. A number with no mark means an inactive call.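 How the source made its calls: active means inhibition reaching a set limit, 80% of the first screen's cutoff, at 20 µM in any replicate; inactive means the rest.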

The molecules below were run against DNA dC->dU-editing enzyme APOBEC-3A (Homo sapiens) (UniProt P31941) (assay: A3A ssDNA deamination blockers, replicate testing – biochemical, single concentration, fluorescence readout, selectivity assay for APOBEC3G inhibitor project, confirmation (AID 493151;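 further: plate controls were DMSO wells with A3A for no effect and wells lacking A3A enzyme for full effect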)). Conditions: recombinant A3A, ssDNA deaminase UDG fluorescence assay; at 20 µM; hits give high values.
DNA dC->dU-editing enzyme APOBEC-3A (Homo sapiens), sequence (P31941 whole entry, looked up): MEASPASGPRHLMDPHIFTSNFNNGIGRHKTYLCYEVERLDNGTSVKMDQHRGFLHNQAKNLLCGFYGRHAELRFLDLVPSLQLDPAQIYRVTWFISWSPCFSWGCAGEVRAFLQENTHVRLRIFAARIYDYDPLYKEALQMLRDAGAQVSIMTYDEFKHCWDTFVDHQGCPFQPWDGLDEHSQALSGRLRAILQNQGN
CCOC(=O)c1ccc(NC(=O)CSc2ncccn2)cc1 was tested, and the inhibition was 59% (active).
Cc1cc(/C=N/NC(=O)CC2(C)OCCO2)c(C)n1-c1ccc(Cl)c(Cl)c1 gave an inhibition of 0.39%.
Work on N#Cc1ncc(C(F)(F)F)cc1Oc1cccnc1 yielded an inhibition of -4.78%.
CC1=NN(C(=O)CCc2ccccc2O)C(O)(C(F)(F)F)C1 (centres undefined) showed an inhibition of 21.4%.
In the case of O=C(c1ccc(CS(=O)(=O)c2ccccc2)o1)N1CCN(c2ccccc2)CC1, the inhibition is reported as 31.7% (active).
CC(C)CCOc1ccc(C(=O)C[N+]2(C)CCOCC2)cc1 was tested, and the inhibition was 95.7% (active).
Molecule COc1ccc(CNc2nnnn2C)cc1 has an inhibition of -3.03%.
With N#Cc1ccccc1CN1C(=O)S/C(=C/c2cccn2-c2cccc(C(=O)O)c2)C1=O the inhibition was 53.8% (active).
Work on N#Cc1ccsc1NC(=O)CN1CCN(S(=O)(=O)c2cc(Cl)ccc2Cl)CC1 yielded an inhibition of 22.2%.
In the case of CC(=O)Nc1ccc(Nc2cc(C)nc(Nc3ccc(NC(C)=O)cc3)n2)cc1, the inhibition is reported as 48.6% (active).
With CS(=O)(=O)c1ccc2c(c1)SC1=NC(=O)/C(=C/c3ccco3)C(=N)N12 the inhibition was 33.9% (active).
In the case of COc1ccc2[nH]c(=O)c(-c3noc(-c4ccc(F)cc4)n3)cc2c1, the inhibition is reported as 5.11%.
In the case of C[N+](C)(CCCCCC[N+](C)(C)CCCN1C(=O)c2cccc3cccc(c23)C1=O)CCCN1C(=O)c2cccc3cccc(c23)C1=O, the inhibition is reported as 35.2% (active).
Work on CCCN1C2=C(C(=O)CCC2)C(c2ccc(O)c(Br)c2)C2=C1CCCC2=O yielded an inhibition of -5.86%.
Work on Cc1snc(SCc2c(F)cccc2Cl)c1C#N yielded an inhibition of 30.3%.
CCS(=O)(=O)c1ccc(-c2cccc(NC(=O)c3ccc(Br)o3)c2)nn1 was tested, and the inhibition was -5.47%.
With CCN1C(=NCCc2cccnc2)N[C@@H](c2ccccc2)[C@H](C(=O)OC)[C@H]1C the inhibition was 61.1% (active).
In the case of O=C1c2oc3ccccc3c(=O)c2C(c2cccc(O)c2)N1c1ccccn1 (centres undefined), the inhibition is reported as -9.88%.
For CCN1C(=NCC(C)C)N[C@@H](CCc2ccccc2)[C@H](C(=O)NCC(C)C)[C@H]1C, the inhibition was 37.8% (active).
COc1ccc(CCNC(=O)COC(=O)/C=C/c2cccs2)cc1OC gave an inhibition of -7.13%.
In the case of COc1ccccc1-c1noc(CSc2nc(C)cc(=O)[nH]2)n1, the inhibition is reported as 36.8% (active).
With O=C(CSc1nccc(=O)[nH]1)Nc1ccc(N2CCOCC2)c(Cl)c1 the inhibition was 18.1%.
With CC1(C)Oc2ccc3ccc(=O)oc3c2/C(=C/NCCO)C1=O the inhibition was 71.5% (active).
With CSc1nnc(SCc2nc3sc(C(=O)O)c(C)c3c(=O)[nH]2)s1 the inhibition was 68.9% (active).
In the case of CCn1c(SCC(=O)Nc2cccc(F)c2)nnc1-c1cc2cc(Br)ccc2o1, the inhibition is reported as 68.4% (active).
In the case of CCCCCCCC[n+]1cccc(C(=O)N2c3c(nc(N)[nH]c3=O)NC(C)C2C)c1 (centres undefined), the inhibition is reported as 69.9% (active).
For COCCCn1c(Cc2csc(Nc3cccc(Cl)c3)n2)nnc1SCC(=O)OC1CCCCC1, the inhibition was 72.2% (active).
For Cc1ccc(CCCOC(=O)C[N+]2(C)CCCCC2)cc1, the inhibition was 81.4% (active).
In the case of COc1cccc(NC(C)=[N+](C)CCNS(=O)(=O)c2ccc(Cl)cc2)c1, the inhibition is reported as 29.4%.
In the case of COC(=O)C[n+]1cccc2ccccc21, the inhibition is reported as 67.4% (active).
O=C(N/N=C\c1cccnc1)c1cc(-c2ccccc2)nc2c(Cl)cccc12 gave an inhibition of -3%.
For Cc1cc2c(cc1C)[n+](C)cn2CC(O)COCC1CC=CCC1 (centres undefined), the inhibition was 73.1% (active).
O=C(COC(=O)c1cnc(Cl)c(Cl)c1)NCc1ccco1 was tested, and the inhibition was 19.3% (active).
CC1(C)CC(N2CCN(C(c3ccccc3)c3ccccc3)CC2)=CC(=[N+]2CCCCC2)C1 was tested, and the inhibition was 58.7% (active).
In the case of CCCc1nc(-c2cc3cc(C)ccc3[nH]c2=O)no1, the inhibition is reported as 67.6% (active).
In the case of CC[n+]1cc(C)ccc1/C=C/c1ccc(N(C)C)cc1, the inhibition is reported as 58.4% (active).
COc1ccccc1CCNC(=O)C1CCN(C(=O)/C=C/c2ccccc2)CC1 was tested, and the inhibition was 36.9% (active).
Cc1nnc(N/N=C/c2ccccn2)[nH]c1=O gave an inhibition of -1.88%.
COc1ccc(NC(=O)CN(C)C(=O)/C=C/c2cn(Cc3ccccc3)nc2-c2cccnc2)cc1 gave an inhibition of 30.7%.
Molecule CC(/C=C/c1ccccc1)=N\NC(=O)C1CC1(C)c1ccccc1 (centres undefined) has an inhibition of -0.43%.
In the case of CC(C)c1ccc(/C=C2\NC(=O)NC2=O)cc1, the inhibition is reported as 67.7% (active).
For O=C(CNC1CCCCC1)NCC1(c2ccccc2)CCCC1, the inhibition was 29.8%.
O=C(CSc1nc2ccccc2c(=O)[nH]1)Nc1nc(-c2ccc(Br)cc2)cs1 was tested, and the inhibition was 42.3% (active).
Work on CCN(CC)CCOC(=O)c1ccc(NC(=O)CNC(=O)c2ccccc2)cc1 yielded an inhibition of 2.53%.
In the case of Cc1ccc(C(=O)N/N=C\c2cc(Br)c(Br)o2)cn1, the inhibition is reported as 15.2% (active).
CCNC(=O)COC(=O)CCNC(=O)c1cccc(C)c1 was tested, and the inhibition was 25.7% (active).
For C=CC1=C(C(=O)O)N2C(=O)[C@@H](NC(=O)/C(=N/OCC(=O)O)c3csc(N)n3)[C@H]2SC1, the inhibition was 76.3% (active).
With COC(=O)C1=C(C)N(Cc2ccccc2)C(=NCCCOC(C)C)N[C@H]1c1ccccc1 the inhibition was 77.1% (active).
Molecule NS(=O)(=O)c1cc(C(=O)OCC(=O)NNC(=O)c2ccccc2)ccc1Cl has an inhibition of 8.76%.
In the case of C[n+]1ccc(C(=O)NCc2ccccc2)cc1, the inhibition is reported as 63% (active).
For O=C(Nc1cccc(-c2nc3ccccc3[nH]2)c1)c1ccc(C(=O)Nc2cccc(-c3nc4ccccc4[nH]3)c2)cc1, the inhibition was 6.82%.
CCN1C(=NCc2ccc(OC)cc2)N[C@@H](CCc2ccccc2)[C@H](C(=O)NCc2ccc(OC)cc2)[C@H]1C was tested, and the inhibition was 32.8% (active).
COc1cc(/C=N\Nc2ccc([N+](=O)[O-])cn2)ccc1OCC(=O)O was tested, and the inhibition was 37.7% (active).
In the case of CSc1nnc(-c2ccncc2)n1CCCN1CCCC1=O, the inhibition is reported as 72.4% (active).
With CC[n+]1c(C)n(-c2ccccc2)c2ccc(NC(C)=O)cc21 the inhibition was 73.8% (active).
With Cc1ccc(C2=C/C(=C\c3cccnc3)C(=O)O2)cc1 the inhibition was 19.7%.
Work on CNc1ccc([N+](=O)[O-])cc1C(=O)O yielded an inhibition of 0.63%.
With C[N+](C)(C)CCNC(=O)c1cc[n+](Cc2ccccc2)c(/C=N/O)c1 the inhibition was 52.7% (active).
Cc1csc(SCC(=O)Nc2sccc2C#N)n1 showed an inhibition of 0.02%.
With CCCCNC(=O)CSc1nc2ccc(NC(=O)CSc3nnc(N)s3)cc2s1 the inhibition was 49.7% (active).
CCN(CC)CCCNC(=O)CCn1nc(-c2ccc(Cl)cc2)ccc1=O gave an inhibition of -4.91%.
In the case of CC(Oc1ccc(F)cc1)C(=O)Nc1cc(S(=O)(=O)N2CCOCC2)ccc1N1CCN(C)CC1 (centres undefined), the inhibition is reported as 55.2% (active).
For COc1ccc(Cc2nnc(NC(=O)c3ccc(OC)cc3OC)s2)cc1, the inhibition was -9.68%.
COc1ccc(Br)cc1CN(C)C(=O)C1CC(=O)N(C2CCCC2)C1 (centres undefined) was tested, and the inhibition was 27.6% (active).
In the case of S=C(Nc1cccnc1)Nc1ccccn1, the inhibition is reported as -2%.
In the case of COc1ccc(C)cc1NC(=O)CCCN1C(=O)NC(C)(C)C1=O, the inhibition is reported as 48.1% (active).
With C[N+]1(CCNC(=O)/C=N/O)CCCCC1 the inhibition was 73.9% (active).
C[N+]1(CC(O)COc2ccccc2)CCN(C(=O)c2ccc([N+](=O)[O-])cc2)CC1 (centres undefined) was tested, and the inhibition was 74.8% (active).
Work on CC(=O)Nc1ccc(NC(=O)C2CCCN(S(=O)(=O)c3ccc(Cl)cc3)C2)cc1 (centres undefined) yielded an inhibition of -5.52%.
